Here are results for 13 molecules from ChEMBL document CHEMBL1201862, “PubChem BioAssay data set” (2004).

“And” between values parts separate entries of the source, which are not always exact repeats. Equal entries are not always repeated.

A short description of the experiment: M. tuberculosis growth inhibition, dose response, purified and synthesized samples, set 9 (AID 602435). In kind it is functional.
As to `Cc1cccc(N2CCN(C(=O)c3ccc(CNc4c(N5CCC(C)CC5)c(=O)c4=O)cc3)CC2)c1C`, the IC90 is > 50 µM (active). For `O=C(c1ccc(CNc2c(N3CCCC3)c(=O)c2=O)cc1)N1CCC(c2ccccc2)CC1` the value was > 100 µM (active). As to `CC(C)OC(=O)CSc1ncnc2c1cnn2-c1ccccc1`, the IC90 is > 100 µM (active). Then `CC1CCCN(C(=O)c2ccc(CNc3c(N4CCCCC4)c(=O)c3=O)cc2)C1` (stereo not drawn), with > 50 µM (active); and `O=C(c1ccc(CNc2c(N3CCCC3)c(=O)c2=O)cc1)N1CC=C(c2ccccc2)CC1`, with > 44.6 µM (active) and > 50 µM (active). For `CC1CC(C)CN(C(=O)C2CCC(CNc3c(N4CCCCC4)c(=O)c3=O)CC2)C1` (stereo not drawn) the value was > 75 µM (active) and > 50 µM (active). With `COc1ccc(N2CCN(C(=O)c3ccc(CNc4c(N5CCOCC5)c(=O)c4=O)cc3)CC2)cc1`, the IC90 was > 73.2 µM (active) and > 39 µM (active). Regarding `O=C(NCCc1ccc(Cl)cc1)C1CCC(CNc2c(N3CCCCC3)c(=O)c2=O)CC1` (stereo not drawn), the IC90 was > 50 µM (active). For `CC(C)CCNC(=O)CSc1nc2c(c(=O)[nH]1)CCCCC2` the value was > 100 µM (active); for `CC1CCN(C(=O)c2ccc(CNc3c(N4CCCC4)c(=O)c3=O)cc2)CC1`, > 50 µM (active). Then `O=C(c1ccc(CNc2c(N3CCCC3)c(=O)c2=O)cc1)N1CCN(c2ccccc2)CC1`, with > 83.3 µM (active); and `O=C(c1ccc(CNc2c(N3CCCC3)c(=O)c2=O)cc1)N1CCc2ccccc2C1`, with > 50 µM (active); and `CC1CCCN(C(=O)C2CCC(CNc3c(N4CCCCC4)c(=O)c3=O)CC2)C1` (stereo not drawn), with > 50 µM (active).

The IC90 is the concentration needed for an effect of 90%.
